From PubChem
Rows were chosen to be rich in hits. Some 3.6% of all compounds tested hit in one or more screens of this group.
NadD block: inhibitors of Staphylococcus aureus NadD | purified NadD enzyme, colorimetric absorbance read-out | inhibition, % at 20 µM | 360,000 tested, 0.78% active | AID 602399; in the data active = inhibition above about 26%
Myeloid diff MLP: myeloid differentiation induction | ER-HoxA9 myeloid progenitors, lysozyme-GFP differentiation, flow cytometry | calls only at 10 µM | 360,000 tested, 1% active;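 active = normalized GFP-positive differentiation at or above the plate's own cutoff, the solvent-only control mean plus 3 SD; inconclusive = no clear call, values can overlap the other calls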;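 also: cells exposed to compound for four days before flow analysis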
FAS TE block: blocks the thioesterase domain of human fatty acid synthase; AID 602261; P49327; recombinant FAS-TE, OMFH fluorogenic substrate, fluorescence endpoint; inhibition, % at 15 µM; 360,000 tested, 0.67% active;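 active = compounds whose normalised, plate-corrected inhibition of enzyme fluorescence in the single-dose primary screen is 50% or more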;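 also: 0% = DMSO with enzyme and 100% = substrate without enzyme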
NRP1-CendR mod: NRP-1/CendR interaction modulation. inhibition, % at 25 µM. FAM-RPARPAR peptide binding to NRP-1, fluorescence polarization. 360,000 tested, 0.85% active. O14786. AID 602438;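 active = inhibition or corrected inhibition above about 18%, plus a signal ratio from 0.5 to 1.5, limit read from the data, passing the limit was not always enough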
Target sequence (O14786 whole entry, looked up): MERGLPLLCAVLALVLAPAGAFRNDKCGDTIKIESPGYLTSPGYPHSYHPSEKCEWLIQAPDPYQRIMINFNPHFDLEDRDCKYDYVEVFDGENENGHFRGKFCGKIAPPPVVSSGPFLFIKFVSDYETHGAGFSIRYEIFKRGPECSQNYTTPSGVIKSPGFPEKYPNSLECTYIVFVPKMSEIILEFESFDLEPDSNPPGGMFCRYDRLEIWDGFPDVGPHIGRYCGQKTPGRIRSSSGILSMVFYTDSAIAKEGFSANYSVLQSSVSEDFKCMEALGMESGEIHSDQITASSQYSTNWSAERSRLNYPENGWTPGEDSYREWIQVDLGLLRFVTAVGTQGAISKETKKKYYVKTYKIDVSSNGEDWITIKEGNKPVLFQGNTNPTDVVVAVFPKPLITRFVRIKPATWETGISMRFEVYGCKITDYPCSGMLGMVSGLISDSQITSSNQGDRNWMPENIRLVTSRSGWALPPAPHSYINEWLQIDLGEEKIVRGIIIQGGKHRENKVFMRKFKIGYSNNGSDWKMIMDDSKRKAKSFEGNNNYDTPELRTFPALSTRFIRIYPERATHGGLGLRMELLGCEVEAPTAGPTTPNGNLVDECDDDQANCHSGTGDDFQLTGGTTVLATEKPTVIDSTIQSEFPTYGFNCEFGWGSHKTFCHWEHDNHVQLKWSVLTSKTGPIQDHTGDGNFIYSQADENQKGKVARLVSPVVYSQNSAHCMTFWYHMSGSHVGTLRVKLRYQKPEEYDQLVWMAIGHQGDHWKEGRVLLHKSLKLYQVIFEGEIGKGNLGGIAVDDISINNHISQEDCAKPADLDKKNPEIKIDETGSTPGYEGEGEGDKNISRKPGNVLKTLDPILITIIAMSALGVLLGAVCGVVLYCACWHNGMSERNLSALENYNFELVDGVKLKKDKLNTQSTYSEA
CRFR2-BP antag: CRF-BP/CRF-R2 complex antagonism. HEK293 CRF-R2/CRF-BP, CRF-induced calcium fluorescence. inhibition, % at 11.8 µM. 350,000 tested, 0.59% active. AID 588475;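 active = inhibition of the ligand-induced calcium signal above about 50% at the single tested concentration, limit read from the data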
The depositor's hits bear a star; i = inactive; ? = inconclusive; nt = no result given; + = active, no number.

SMILES	NadD block	Myeloid diff MLP	FAS TE block	NRP1-CendR mod	CRFR2-BP antag
CSCCC(NC(=O)c1ccccc1Cl)C(=O)NCC(c1ccc(F)cc1)N1CCOCC1 (stereo not drawn)	3	i	-4	2	1
CCCN(C(=O)CSc1cc(-c2ccccc2)c2ccc(OC)cc2n1)C1CCS(=O)(=O)C1 (stereo not drawn)	1	i	1	-6	15
COc1ccncc1-c1csc(C(O)c2ccccc2)n1 (stereo not drawn)	-5	i	-6	23*	nt
C[C@H]1Cn2cnc(C(=O)NCC(=O)OC(C)(C)C)c2C(=O)N1	-3	i	-10	9	11
NC(=O)c1ccc(NC(=O)c2cccc(Oc3ccccc3)c2)cc1	-4	i	-8	-5	4
O=C(CN1CCN(Cc2ccccc2)CC1)N/N=C/c1c[nH]c2ccccc12	-3	i	-12	-4	4
CC1CC(C)CN(S(=O)(=O)c2ccc(C(=O)N3CCCC3)cc2)C1 (stereo not drawn)	-2	+	1	5	0
Cc1cc(C(=O)COC(=O)CNC(=O)c2ccc(Cl)c(Cl)c2)c(C)n1Cc1ccco1	-4	i	21	-2	36
COc1cc(N2CCCC2)c(OC)cc1/C=C(/C#N)c1ccc(Br)cc1	6	+	-37	-125	-29
Cc1cc2cc(CNC(=O)Cc3ccc([N+](=O)[O-])cc3)ccc2n1C	28	i	1	30*	9
CC1(C(=O)NS(=O)(=O)c2ccc(Cl)s2)CCN1C(=O)C1(c2ccc(Cl)cc2)CC1 (stereo not drawn)	-2	i	-3	0	nt
Cc1sc2nc(CN(Cc3cccs3)C(=O)NC3CCCCC3)[nH]c(=O)c2c1C	6	i	23	-4	52*
CC(C)c1cccc(-c2ccc3c(c2)S(=O)(=O)c2cccc(C(=O)NCc4ccccc4Cl)c2C3=O)c1	34*	i	8	2	10
Cc1ccc(C(=O)N[C@H](C(=O)Nc2ccc(N3CCOCC3)cc2)C(C)C)cc1	2	i	-3	3	0
COCCCNC(=O)c1ccc(OC)c(OC2CCN(C(C)C)CC2)c1	1	i	-4	-16	4
O=C(NNC(=O)C1CCN(Cc2ccccc2)CC1)c1cccc(Cl)c1	-4	i	-9	23*	-6
COCc1nnc(NC(=O)c2cc(C(=O)OC)cc([N+](=O)[O-])c2)s1	-1	i	3	-2	-1
Cc1ccc(S(=O)(=O)Oc2ccc(/C=C3\C(=N)N4N=C(S(C)(=O)=O)SC4=NC3=O)cc2)cc1	34*	i	23	-53	-10
O=C(CSc1nnc(-c2cccs2)o1)OC1CCCCC1	-8	i	19	34*	0
O=C(Nc1cc(C(F)(F)F)ccc1N1CCOCC1)c1cccs1	-1	i	15	4	-35
Cc1cccc2cc(C#N)c(NCCNS(=O)(=O)c3ccc4c(c3)OCCO4)nc12	5	+	2	-4	-30
CCOc1ccc(OCc2cccc(C(=O)N/N=C/c3cccnc3)c2)cc1	-4	i	-8	2	17
Cn1c(=O)c(C(=O)NNC(=O)c2ccccc2F)c(O)c2ccccc21	-7	+	1	-6	-1
CN(C)S(=O)(=O)N1CCCC(C(=O)c2ccc(-c3ccccc3)c(F)c2)C1 (stereo not drawn)	-13	i	25	20*	-4
CN(C)c1ccc(C=c2c3ccccc3n3c2cc(-c2ccc(Cl)cc2)[n+]3C)cc1	39*	?	33	-78	1
SMILES	NadD block	Myeloid diff MLP	FAS TE block	NRP1-CendR mod	CRFR2-BP antag
Cc1ccc(NC(=O)CSc2nnc(-c3ccco3)n2N)cc1F	-9	+	-3	2	-5
COc1cccc(NC(=S)NC(Cc2ccccc2)c2ccccc2)c1 (stereo not drawn)	-4	i	20	-22	84*
Cc1cccn2c(=O)c3cc(C(=O)NCCN4CCOCC4)n(C)c3nc12	1	+	-4	7	-1
CC(C)N(CCc1ccncc1)C(=S)Nc1cccc(Cl)c1	-3	i	-8	10	-9
CCN(CC)c1ncnc2c1ncn2[C@H]1CN(Cc2cccnc2)C[C@@H](CO)O1	4	i	-7	1	nt
Cc1ccc(NC(=O)c2ccccc2[N+](=O)[O-])nc1	-2	i	-4	30*	2
CCC1CCCCN1CCCNC(=O)c1cn(C)c2ccc(S(=O)(=O)N3CCOCC3)cc2c1=O (stereo not drawn)	-1	i	-8	10	10
C=CCOc1cccc(C(=O)N2CCCC(Nc3ccc(F)cc3)C2)c1 (stereo not drawn)	2	i	8	-3	7
C#CCOCCOCCOCCNc1nc(N2CCN(C(=O)[C@H]([C@@H](C)O)n3cc(CCCCN)nn3)CC2)nc(N2CCN(C(=O)[C@H](Cc3ccc(O)cc3)n3cc(CCO)nn3)CC2)n1	-8	i	-5	22*	0
Cc1ccccc1Nc1nnc(SCC(=O)NCC2CCCO2)s1 (stereo not drawn)	-1	i	-10	24	10
COc1cc(OC)cc(C(=O)Nc2ncc3c(n2)CC(C)CC3=O)c1 (stereo not drawn)	-4	i	-14	35*	10
COc1ccc(CCC(=O)N2CCCC(Nc3ccc(OC)cc3)C2)cc1 (stereo not drawn)	-5	i	-2	-49	8
COc1ccc(C(CNc2ccc(S(=O)(=O)N3CCCC3)cc2[N+](=O)[O-])N2CCCC2)cc1 (stereo not drawn)	2	i	27	26*	4
C=C(C)Cn1c(SCC(=O)O)nnc1-c1ccccc1	3	i	-8	28*	-2
CC1(C(=O)NC2CCCC2)CCC(=O)N1CCOc1ccccc1 (stereo not drawn)	-5	i	-3	8	nt
CCn1c2ccccc2c2cc(NC(=O)c3ccc(Br)o3)ccc21	21	+	0	-91	-17
Cc1ccn2c(C(=O)N/N=C\c3ccccc3[N+](=O)[O-])c(C)nc2c1	1	+	-6	-3	11
CN(CC(=O)Nc1ccccc1Cl)C(=O)COC(=O)c1ccc([N+](=O)[O-])cc1Cl	-1	i	10	2	6
N#C/C(=C\c1c(F)cccc1Cl)S(=O)(=O)c1ccccn1	-4	i	-9	-3	5
COc1cc(CCC(N)c2cccc(O)c2)cc(OC)c1OC (stereo not drawn)	-4	i	-3	26*	-11
COc1cc(/C=N/Nc2nc(C)cc(C)n2)ccc1OC(=O)c1ccco1	-1	i	-2	-1	10
CSc1ccc(-c2cccc([N+](=O)[O-])c2)nn1	-4	i	5	4	0
